Reference: PubChem BioAssay AID1910 (Broad Institute, 2009)
About 950 (0.32%) of roughly 300,000 compounds were called active.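 How the source made its calls: active means mean activation of at least 10% of the iron chelator positive control signal, with at least half of replicates also reaching 10%; inconclusive means mean and replicate majority disagree about reaching 10%; inactive means mean and most replicates under 10%.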 This excerpt belongs to a sample that is enriched for actives.

assay: hypoxia response element reporter activation – cell-based, U2OS HRE-luciferase, luminescence, primary screen (AID 1910); conditions: hits give high values, screened at 7.5 µM (by protocol), normalized: DMSO 0%, desferrioxamine 100%

| Structure (SMILES) | activation |
| --- | --- |
| O=C(NC1CCCCC1)c1cc(C2CC2)on1 | 1.35% (inactive) |
| NS(=O)(=O)c1cc(C(=O)OCC(=O)NNC(=O)c2ccccc2)ccc1Cl | 0.0895% (inactive) |
| COc1ccc(N(CC(=O)Nc2cc(OC)ccc2OC)S(=O)(=O)c2c(C)noc2C)cc1 | 10.1% (active) |
| CCCCn1c(N)c(N(CC(C)C)C(=O)C2CSC3(C)CCC(=O)N23)c(=O)[nH]c1=O (stereo not drawn) | 0.199% (inactive) |
| COc1ccc(-n2c(-c3ccc(OC)c(OC)c3)n[nH]c2=S)cc1 | 1.1% (inactive) |
| COc1cc(CNC2CCCC2)c(Br)cc1OCc1ccccc1 | -0.706% (inactive) |
| CN(Cc1cnccn1)C(=O)c1cc(COc2cccc(C(F)(F)F)c2)on1 | -2.19% (inactive) |
| N#CCN(C(=O)COC(=O)C1CC2CCCC(C1)C2=O)c1ccccc1 (stereo not drawn) | -0.0724% (inactive) |
| CCCN(CCC)C(=S)Nc1cc(C(=O)OC)ccc1C(=O)OC | 166% (active) |
| Cc1ccc(NC(=O)NC(=O)CSc2nnc(-c3ccc(OC(F)F)cc3)n2N)c(C)c1 | 2.08% (inactive) |
| CC1CCc2[nH]c3ccc(C(=O)N(C)CC(=O)Nc4cccc(F)c4)cc3c2C1 (stereo not drawn) | 0.749% (inactive) |
| Cc1cccc(C(=O)OC(C)C(=O)NC2CCCc3ccccc32)c1O (stereo not drawn) | -0.427% (inactive) |
| CCOc1ccc(CCNC(=O)COC(=O)C2CCN(c3ccc(C(F)(F)F)cn3)CC2)cc1OCC | 0.095% (inactive) |
| COc1ccc(-c2cc(C(=O)NCCCn3ccnc3)no2)cc1 | 1.05% (inactive) |
| COc1ccc(N2C(=O)CNC2=S)cc1 | -0.317% (inactive) |
| Cc1ccccc1C(=O)N1CCC(C(=O)Oc2ccc(C#N)cc2)CC1 | -0.988% (inactive) |
| COc1ccc(NC(=O)NCCN2CCN(c3ccc(C)cc3)CC2)c(Cl)c1 | 2.29% (inactive) |
| Cc1ccc(OCCCCc2c(C)n[nH]c2C)cc1 | 0.618% (inactive) |
| CC(=O)N1CCN(CCN=CC2=C(O)CC(C)(C)CC2=O)CC1 | -0.482% (inactive) |
| CNC(=O)C(=O)N/N=C/c1ccccn1 | -0.138% (inactive) |
| Cc1ccc(C(=O)O)cc1NC(=O)c1ccc(Cn2nc(C)c(Cl)c2C)o1 | -0.0752% (inactive) |
| N#CCC(=O)N/N=C/c1ccc(SCC(=O)Nc2ccccc2)o1 | 105% (active) |
| CCc1nnc(NS(=O)(=O)c2ccc(NC(=O)c3cccc(OC(F)(F)C(F)F)c3)cc2)s1 | -0.386% (inactive) |
| O=C(COc1coc(CN2CCN(c3ccccc3)CC2)cc1=O)Nc1ccccc1F | 0.427% (inactive) |

| Structure (SMILES) | activation |
| --- | --- |
| COc1ccc2c(c1)O/C(=C\c1ccccc1O)C2=O | 3.88% (inactive) |
| Nc1nonc1-n1nnc(C(=O)N/N=C/c2cc(Br)ccc2O)c1CSC1=NCCS1 | 20.7% (active) |
| C=CCC1(C(=O)N(C)Cc2ccccc2)CCN(C(=O)OC(C)(C)C)CC1 | -0.424% (inactive) |
| COc1ccc(NC(=O)c2cccc(NC(=O)c3ccco3)c2)c(OC)c1 | 10.1% (active) |
| CC(C)(C)c1ccc(C(=O)N2CCC(C(=O)N3CCCCC3)CC2)cc1 | -0.293% (inactive) |
| COc1ccccc1NC(=O)Nc1nc(CC(=O)Nc2ccccc2F)cs1 | -0.165% (inactive) |
| O=C(N/N=C/c1ccccc1O)C1CCCC1 | 0.236% (inactive) |
| CCCNC(=S)N1CCCC(c2nc3ccccc3[nH]2)C1 (stereo not drawn) | 99.5% (active) |
| Cc1cccc(OCCC(=O)Nc2cc(S(=O)(=O)N3CCCCC3)ccc2N2CCOCC2)c1 | -0.617% (inactive) |
| COc1ccc(S(=O)(=O)NCC(c2ccc(C)cc2)N2CCN(C)CC2)cc1OC (stereo not drawn) | -0.0703% (inactive) |
| O=C(CNC(=O)C12CC3CC(CC(C3)C1)C2)OCC(=O)N1CCCCC1 | -0.325% (inactive) |
| COc1cc(NC(=O)C2CC(c3ccccc3O)=NO2)c(OC)cc1Cl (stereo not drawn) | -1.02% (inactive) |
| O=C(CSc1ccc(/C=N/NC(=O)c2cccc(F)c2)o1)Nc1ccccc1 | 0.0126% (inactive) |
| Cc1nnc(N/N=C/c2ccccn2)[nH]c1=O | 117% (active) |
| Cc1cc(=O)[nH]c(SCC(=O)Nc2ccc(Br)cc2)n1 | 0.205% (inactive) |
| C=CCNC(=O)/C=C/c1ccc(C(C)C)cc1 | 2.38% (inactive) |
| CCNC(=S)N1CCN(CCN=CC2=C(O)CC(C)(C)CC2=O)CC1 | -0.656% (inactive) |
| COc1ccc(/C=C(\C#N)C(=O)OCC(=O)N(C)C2CCS(=O)(=O)C2)cc1 (stereo not drawn) | -41.3% (inactive) |
| Cc1nc2nc3c(cn2n1)C(=O)CC(c1ccccc1)C3 (stereo not drawn) | 842% (active) |
| Cc1ccccc1OCC(=O)Nc1ccc2c(c1)ncn2C | 1.83% (inactive) |
| O=C(Nc1ncccc1O)c1ccc(C(=O)c2ccccc2)cc1 | 14.2% (active) |
| COc1cc(OC)nc(S(C)(=O)=O)n1 | 0.158% (inactive) |
| O=C(NCc1ccc2c(c1)OCO2)c1c(O)nc2sccn2c1=O | -0.288% (inactive) |
| O=C(NCCCN1CCOCC1)c1cc(-c2ccc(Cl)cc2)on1 | -0.141% (inactive) |
